Results reported in PubChem BioAssay AID1159580 (chemical genetic matrix, 2015).
Several values for one entry are separate records, joined by “and”; a condition that tells them apart may be missing. Equal entries are not always repeated. Hit rate of the full screen: of about 5,500 compounds, about 2,000 (36%) were called active. Another 18% or so got no clear call; they are omitted. Cut-off read from the data, not from the text of the source: active = normalized growth mostly below about 0.91 (no sharp cut-off); inconclusive = no clear call, values can overlap the other calls; inactive = mostly above about 0.92. The list shows a part of the results.

Test: chemical genetic growth profiling, strain panel (AID 1159580);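 note: tested at 20 µM; growth read once vehicle control cultures reached saturation at 30 °C; 1 = growth at the plate median or of vehicle wells; lower values mean less growth of the strain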
Conditions: S. cerevisiae deletion strains, growth OD

Measured: normalized growth

CC12CCC(=O)C=C1CCC1C2[C@@H](O)CC2(C)C1CC[C@]2(O)C(=O)COP(=O)(O)O (stereo partly drawn)
inactive: locus YAL013W, strain DEP1, stronger effect = lower value 1.02 | locus YAL021C, strain ccr4, stronger effect = lower value 1 | locus YAL026C, strain drs2, stronger effect = lower value 0.999 | locus YAL030W, strain snc1, stronger effect = lower value 1.01 | locus YBL061C, strain skt5, stronger effect = lower value 0.998 | locus YBR009C, strain hhf1, stronger effect = lower value 0.994 | locus YBR021W, strain FUR4, stronger effect = lower value 1.02 | locus YBR023C, strain chs3, stronger effect = lower value 0.992 | locus YBR171W, strain sec66, stronger effect = lower value 1 | locus YBR229C, strain ROT2, stronger effect = lower value 1.01 | locus YBR231C, strain swc5, stronger effect = lower value 0.989 | locus YBR279W, strain paf1, stronger effect = lower value 1 | locus YCL011C, strain gbp2, stronger effect = lower value 0.991 | locus YCL016C, strain dcc1, stronger effect = lower value 0.973 | locus YCL029C, strain bik1, stronger effect = lower value 1.01 | locus YCL061C, strain MRC1, stronger effect = lower value 0.999 | locus YCL069W, strain vba3, stronger effect = lower value 1.01 | locus YCR088W, strain abp1, stronger effect = lower value 0.995 | locus YDL005C, strain med2, stronger effect = lower value 0.997 | locus YDL035C, strain GPR1, stronger effect = lower value 1.01 | locus YDL040C, strain nat1, stronger effect = lower value 1.01 | locus YDL074C, strain BRE1, stronger effect = lower value 1.02 | locus YDL101C, strain DUN1, stronger effect = lower value 1.01 | locus YDL185W, strain tfp1, stronger effect = lower value 1 | locus YDL192W, strain arf1, stronger effect = lower value 1.01 | locus YDR001C, strain nth1, stronger effect = lower value 0.996 | locus YDR069C, strain doa4, stronger effect = lower value 1.01 | locus YDR101C, strain arx1, stronger effect = lower value 1.03 | locus YDR137W, strain rgp1, stronger effect = lower value 0.992 | locus YDR150W, strain NUM1, stronger effect = lower value 1.02 | locus YDR159W, strain sac3, stronger effect = lower value 1 | locus YDR162C, strain NBP2, stronger effect = lower value 1.01 | locus YDR195W, strain ref2 0.992 | locus YDR297W, strain sur2, stronger effect = lower value 0.996 | locus YDR318W, strain mcm21, stronger effect = lower value 0.999 | locus YDR334W, strain swr1, stronger effect = lower value 0.998 | locus YDR335W, strain msn5, stronger effect = lower value 1.01 | locus YDR388W, stronger effect = lower value 1 | locus YDR392W, strain spt3, stronger effect = lower value 0.928 | locus YDR502C, strain sam2, stronger effect = lower value 1 | locus YEL003W, strain gim4, stronger effect = lower value 1 | locus YEL037C, strain rad23, stronger effect = lower value 1.01 | locus YEL061C, strain CIN8 (second series), stronger effect = lower value 1 | locus YEL061C, strain CIN8, stronger effect = lower value 1.02 | locus YER015W, strain faa2, stronger effect = lower value 1 | locus YER016W, strain bim1, stronger effect = lower value 1 | locus YER110C, stronger effect = lower value 1.01 | locus YER111C, strain swi4, stronger effect = lower value 1 | locus YER155C, strain BEM2 (second series), stronger effect = lower value 1.01 | locus YER155C, strain BEM2, stronger effect = lower value 1.01 | locus YER167W, strain BCK2, stronger effect = lower value 1.01 | locus YFR010W, strain ubp6, stronger effect = lower value 1.01 | locus YGL078C, strain dbp3, stronger effect = lower value 0.994 | locus YGL086W, strain mad1, stronger effect = lower value 1 | locus YGL167C, strain pmr1, stronger effect = lower value 0.996 | locus YGL173C, strain kem1, stronger effect = lower value 0.995 | locus YGL227W, strain vid30, stronger effect = lower value 0.996 | locus YGL240W, strain doc1, stronger effect = lower value 1.01 | locus YGL248W, strain PDE1, stronger effect = lower value 1 | locus YGL253W, strain hxk2, stronger effect = lower value 1.01 | locus YGR078C, strain PAC10, stronger effect = lower value 1.01 | locus YGR135W, strain pre9, stronger effect = lower value 0.997 | locus YGR229C, strain SMI1, stronger effect = lower value 1.02 | locus YGR252W, strain gcn5, stronger effect = lower value 0.958 | locus YHR013C, strain ard1, stronger effect = lower value 0.991 | locus YHR027C, strain rpn1, stronger effect = lower value 0.994 | locus YHR030C, strain SLT2, stronger effect = lower value 1.02 and 0.987 | locus YHR079C, strain IRE1 (second series), stronger effect = lower value 1 | locus YHR079C, strain IRE1, stronger effect = lower value 0.96 | locus YHR094C, strain hxt1, stronger effect = lower value 1.01 | locus YHR129C, strain ARP1, stronger effect = lower value 1.01 | locus YHR142W, strain chs7, stronger effect = lower value 0.993 | locus YHR200W, strain rpn10, stronger effect = lower value 1.01 | locus YIL066C, strain RNR3, stronger effect = lower value 1.02 | locus YIL073C, strain SPO22, stronger effect = lower value 1.01 | locus YIL125W, strain kgd1, stronger effect = lower value 0.985 | locus YIR030C, strain dcg1, stronger effect = lower value 1.01 | locus YJL092W, strain hpr5, stronger effect = lower value 1 | locus YJL095W, strain BCK1 (second series), stronger effect = lower value 0.995 | locus YJL095W, strain BCK1, stronger effect = lower value 1.01 and 0.981 | locus YJL115W, strain asf1, stronger effect = lower value 0.997 | locus YJL129C, strain trk1, stronger effect = lower value 1.01 | locus YJL134W, strain LCB3, stronger effect = lower value 1.01 | locus YJL154C, strain vps35, stronger effect = lower value 1 | locus YJL164C, strain tpk1, stronger effect = lower value 0.995 | locus YJL166W, strain qcr8, stronger effect = lower value 0.986 | locus YJL168C, strain set2, stronger effect = lower value 0.998 | locus YJL187C, strain SWE1 (second series), stronger effect = lower value 1.01 | locus YJL187C, strain SWE1, stronger effect = lower value 1 | locus YJR043C, strain POL32, stronger effect = lower value 1.02 | locus YJR066W, strain TOR1, stronger effect = lower value 0.917 | locus YKL009W, strain mrt4, stronger effect = lower value 1.01 | locus YKL068W, stronger effect = lower value 1.01 | locus YKL085W, strain MDH1 (second series), stronger effect = lower value 1 | locus YKL085W, strain MDH1, stronger effect = lower value 1 | locus YKL160W, strain elf1, stronger effect = lower value 0.985 | locus YKL190W, strain CNB1, stronger effect = lower value 1.02 | locus YKR001C, strain vps1, stronger effect = lower value 0.997 | locus YKR026C, strain gcn3, stronger effect = lower value 1.01 | locus YKR091W, strain srl3, stronger effect = lower value 1 | locus YLL001W, strain dnm1, stronger effect = lower value 0.982 | locus YLL026W, stronger effect = lower value 1 | locus YLL041C, strain sdh2, stronger effect = lower value 0.997 | locus YLR027C, strain aat2, stronger effect = lower value 1.01 | locus YLR039C, strain RIC1, stronger effect = lower value 0.976 | locus YLR058C, strain SHM2, stronger effect = lower value 1 | locus YLR102C, strain apc9, stronger effect = lower value 0.998 | locus YLR113W, strain HOG1, stronger effect = lower value 1 | locus YLR221C, strain rsa3, stronger effect = lower value 0.986 | locus YLR258W, strain gsy2, stronger effect = lower value 1.03 | locus YLR262C, strain YPT6 (second series), stronger effect = lower value 0.987 | locus YLR262C, strain YPT6, stronger effect = lower value 1.06 | locus YLR268W, strain sec22, stronger effect = lower value 0.993 | locus YLR320W, strain mms22, stronger effect = lower value 0.994 | locus YLR330W, strain CHS5, stronger effect = lower value 1.01 | locus YLR342W, strain FKS1 (second series), stronger effect = lower value 1 | locus YLR342W, strain FKS1, stronger effect = lower value 1 | locus YLR357W, strain rsc2, stronger effect = lower value 0.998 | locus YLR370C, strain arc18, stronger effect = lower value 1.01 | locus YLR371W, strain rom2, stronger effect = lower value 0.994 | locus YLR384C, strain iki3, stronger effect = lower value 0.995 | locus YLR418C, strain cdc73, stronger effect = lower value 0.982 | locus YML016C, strain PPZ1, stronger effect = lower value 1 | locus YML032C, strain rad52, stronger effect = lower value 0.991 | locus YML120C, strain ndi1, stronger effect = lower value 0.995 | locus YML124C, strain tub3, stronger effect = lower value 0.999 | locus YMR058W, strain fet3, stronger effect = lower value 0.998 | locus YMR078C, strain ctf18, stronger effect = lower value 1 | locus YMR125W, strain sto1, stronger effect = lower value 0.997 | locus YMR129W, stronger effect = lower value 1 | locus YMR205C, strain PFK2, stronger effect = lower value 0.983 | locus YMR223W, strain ubp8, stronger effect = lower value 0.993 | locus YMR231W, strain pep5, stronger effect = lower value 1 | locus YMR263W, strain SAP30, stronger effect = lower value 1.02 | locus YMR307W, strain GAS1, stronger effect = lower value 0.988 | locus YNL067W, strain RPL9B, stronger effect = lower value 1.02 | locus YNL071W, strain lat1, stronger effect = lower value 1 | locus YNL128W, strain TEP1, stronger effect = lower value 1.03 | locus YNL183C, strain NPR1, stronger effect = lower value 0.951 | locus YNL209W, strain ssb2, stronger effect = lower value 1 | locus YNL233W, strain BNI4, stronger effect = lower value 1.01 | locus YNL248C, strain rpa49, stronger effect = lower value 1.01 | locus YNL250W, strain rad50, stronger effect = lower value 1 | locus YNL271C, strain bni1, stronger effect = lower value 1 | locus YNL298W, strain CLA4, stronger effect = lower value 0.992 | locus YNL307C, strain MCK1, stronger effect = lower value 1 | locus YNL322C, strain KRE1 (second series), stronger effect = lower value 0.999 | locus YNR049C, strain mso1, stronger effect = lower value 0.995 | locus YNR052C, strain pop2, stronger effect = lower value 0.998 | locus YOL012C, strain htz1 0.651 | locus YOL147C, strain pex11, stronger effect = lower value 1.01 | locus YOR001W, strain rrp6, stronger effect = lower value 0.989 | locus YOR061W, strain CKA2, stronger effect = lower value 1 | locus YOR069W, strain VPS5, stronger effect = lower value 1.01 | locus YOR070C, strain gyp1, stronger effect = lower value 0.999 | locus YOR080W, strain dia2, stronger effect = lower value 0.999 | locus YOR083W, strain WHI5, stronger effect = lower value 0.993 | locus YOR106W, strain vam3, stronger effect = lower value 0.976 | locus YOR136W, strain idh2, stronger effect = lower value 0.995 | locus YOR144C, strain elg1, stronger effect = lower value 1 | locus YOR184W, strain ser1, stronger effect = lower value 0.992 | locus YOR231W, strain MKK1, stronger effect = lower value 0.981 | locus YOR265W, strain rbl2, stronger effect = lower value 1 | locus YOR270C, strain vph1, stronger effect = lower value 1.01 | locus YOR290C, strain snf2, stronger effect = lower value 0.914 | locus YOR316C, strain cot1, stronger effect = lower value 1.01 | locus YPL051W, strain arl3, stronger effect = lower value 0.986 | locus YPL055C, strain LGE1, stronger effect = lower value 1.01 | locus YPL078C, strain atp4, stronger effect = lower value 0.995 | locus YPL106C, strain sse1, stronger effect = lower value 0.969 | locus YPL240C, strain hsp82, stronger effect = lower value 0.991 | locus YPL241C, strain CIN2, stronger effect = lower value 1.01 | locus YPL256C, strain CLN2, stronger effect = lower value 0.957 | locus YPR119W, strain clb2, stronger effect = lower value 1 | locus YPR141C, strain kar3, stronger effect = lower value 1.01 | locus YPR163C, strain tif3, stronger effect = lower value 1.01 | locus YPR167C, strain met16, stronger effect = lower value 0.998 | strain wtn01, stronger effect = lower value 1
